Test results published in PubChem BioAssay (NCATS).
Values joined by “and” are separate entries in the source; they are usually repeats but may differ in a detail not shown here. Identical values can stand only once. Results filed as inconclusive are left out. Active and inactive are the calls of the source. The call rests on the fitted dose curve; in most records, active means well fitted inhibition curve with a large enough effect; inconclusive means small, poorly fitted or top-dose-only effect; inactive means flat fitted curve, though single readings scatter.
On the % scale 0 is the no-effect control and ±100 the full control effect; potency means the concentration at half of the fitted maximal effect.

The compounds below were run on KB-3-1 (assay: Cytotoxic Profiling of Annotated Libraries Using Quantitative High-Throughput Screening (AID 1296008; further: nearly all actives have a fitted effect of over 60% in size)). Settings: Five cell lines viability, CellTiter-Glo ATP luminescence, 48-72 h; max response: active compounds read low.
Method in brief: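 Cells exposed to compounds for 48 or 72 hr at 37 degrees Celsius. Viability read as ATP-coupled luminescence with CellTiter-Glo after 10 min at room temperature.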
For C[C@]12C=CC(=O)C=C1CC[C@@H]1[C@@H]2CC[C@]2(C)OC(=O)CC[C@@H]12, the max response was 5.64% (inactive).
C[C@H]1CC[C@@H]2[C@@H](C)[C@H]3[C@H](C[C@H]4[C@@H]5CC=C6CC(O[C@@H]7O[C@H](CO)[C@H](O)[C@H](O[C@@H]8O[C@H](CO)[C@@H](O)[C@H](O)[C@H]8O)[C@H]7O[C@H]7O[C@@H](C)[C@H](O)[C@@H](O)[C@H]7O)CC[C@]6(C)[C@H]5CC[C@]34C)N2C1 (stereo not given in full) was tested, and the max response was 48.6% (inactive).
In the case of CCN1C[C@]2(COC)[C@H](O)C[C@H](OC)[C@@]34[C@@H]5C[C@@]6(O)[C@H](OC(=O)c7ccccc7)[C@@H]5[C@@](OC(C)=O)([C@@H]([C@H](OC)[C@H]23)[C@@H]14)[C@@H](O)[C@@H]6OC, the max response is reported as 2.56% (inactive).
Oc1ccc2c3c1O[C@H]1[C@@H](O)CC[C@@]4(O)[C@@H](C2)N(CC2CCC2)CC[C@]314 was tested, and the max response was 4.11% (inactive).
With CCOc1ccc2c3c1O[C@H]1[C@@H](O)C=C[C@H]4[C@@H](C2)N(C)CC[C@@]341 the max response was -8.27% (inactive).
In the case of CC(=O)O[C@H]1C[C@H](O[C@H]2[C@@H](O)C[C@H](O[C@H]3[C@@H](O)C[C@H](OC4CC[C@@]5(C)[C@H](CC[C@@H]6[C@@H]5CC[C@]5(C)[C@@H](C7=CC(=O)OC7)CC[C@]65O)C4)O[C@@H]3C)O[C@@H]2C)O[C@H](C)[C@H]1O[C@@H]1O[C@H](CO)[C@@H](O)[C@H](O)[C@H]1O (stereo not given in full), the Potency is reported as 206 nM (active).
With c1cc2c(c(NC3=NCCN3)c1)CCCC2 the max response was -8.19% (inactive).
In the case of O=P(O)(O)C(Cl)(Cl)P(=O)(O)O, the max response is reported as -7.13% (inactive).
In the case of O[C@H]1[C@H]2[C@H](O)CCCN2C[C@H]1O, the max response is reported as -14% (inactive).
In the case of CN(C)CCCCCCN(C)C (tested in a mixture with another compound), the max response is reported as 0.743% (inactive).
With CCCC(C)(COC(N)=O)COC(=O)NC1CC1 (stereo not given) the max response was -23.5% (inactive).
In the case of CN1[C@H]2CC[C@@H]1[C@@H](C(=O)O)[C@@H](OC(=O)c1ccccc1)C2, the max response is reported as 17.1% (inactive) and -20.4% (inactive).
In the case of N#CC1(N2CCCCC2)CCCCC1, the max response is reported as 9.38% (inactive).
For Clc1ccc(C(Cn2ccnc2)OCc2csc3c(Cl)cccc23)c(Cl)c1 (stereo not given), the max response was -3.27% (inactive).
For C=CCN=C=S, the max response was -2.35% (inactive).
C/C(=C\c1csc(C)n1)[C@@H]1C[C@@H]2O[C@]2(C)CCC[C@H](C)[C@H](O)[C@@H](C)C(=O)C(C)(C)[C@@H](O)CC(=O)O1 was tested, and the max response was -86.7% (inactive).
In the case of O=C(NCNC(=O)NC1C(=O)NC(=O)N1CO)NC1C(=O)NC(=O)N1CO (stereo not given), the max response is reported as 2.87% (inactive).
In the case of O=C(CS(=O)C(c1ccccc1)c1ccccc1)NO (stereo not given), the max response is reported as -1.93% (inactive).
For [S]=[Sb](=[S])[S][Sb](=[S])=[S], the max response was 2.26% (inactive).
For [O]=[Cd], the max response was -8.4% (inactive).
For OC[C@@H](O)[C@H]1O[C@@H]2O[C@H](C(Cl)(Cl)Cl)O[C@@H]2[C@H]1O, the max response was 3.48% (inactive).
With Clc1ccc(Cl)cc1 the max response was 0.597% (inactive).
With CCC(=O)O[C@@](Cc1ccccc1)(c1ccccc1)[C@@H](C)CN(C)C the max response was -0.686% (inactive).
CCC(C)(S(=O)(=O)CC)S(=O)(=O)CC was tested, and the max response was -12.7% (inactive).
Cc1ccccc1-n1c(CF)nc2ccc(N)cc2c1=O was tested, and the max response was -0.0685% (inactive).
C[C@H]1CCC[C@H](O)CCCCCc2cc(O)cc(O)c2C(=O)O1 was tested, and the max response was 2.03% (inactive).
With C#CCN1CC(=O)N(COC(=O)C2C(C=C(C)C)C2(C)C)C1=O (stereo not given) the max response was -3.38% (inactive).
O=C(NC(=O)c1c(F)cccc1F)Nc1ccc(Cl)c(Oc2ncc(C(F)(F)F)cc2Cl)c1 was tested, and the max response was -5.7% (inactive).
In the case of OC(c1ccccc1)(c1ccccc1)C1CN2CCC1CC2 (stereo not given), the max response is reported as -22.3% (inactive).
CCN(CC)CCO[C@H]1CC[C@@]2(C)C(=CC[C@@H]3[C@@H]2CC[C@]2(C)C(=O)CC[C@@H]32)C1 was tested, and the max response was -11.5% (inactive).
For COCC(C)N(C(=O)CCl)c1c(C)csc1C (stereo not given), the max response was -0.17% (inactive).
In the case of O=CC=O, the max response is reported as -15.6% (inactive).
In the case of O=c1[nH]c(=O)n(Cl)c(=O)n1Cl, the max response is reported as 7.09% (inactive).
CC1CCC(C(C)C)C(OC(=O)c2ccccc2N)C1 (stereo not given) was tested, and the max response was 24.6% (inactive).
In the case of CCC1(c2ccccc2)C(=O)NC(=O)N(C(=O)c2ccccc2)C1=O (stereo not given), the max response is reported as -9.95% (inactive).
